Experimental data from PubChem BioAssay (Tox21).
Inconclusive results are not listed. Entries that show only a call come without a potency. Unmarked numbers belong to inactive results. Calls of active or inactive are those of the source. The call rests on the fitted dose curve; in most records, active means well fitted activation curve with a large enough effect in the repeat runs; inconclusive means weak or mixed curves; inactive means flat fitted curve, though single readings scatter.

Assay: A CellTox Green Cytotoxicity Assay to monitor cytotoxicity in HepG2 cells - 8 hour (AID 1224890); further: nearly all actives have a fitted effect of over 45% in size
Settings: CellTox Green fluorescence; series mostly up to 76.8 µM
Source text: National Center for Advancing Translational Sciences [NCATS]
NIH Chemical Genomics Center [NCGC]
U.S. Environmental Protection Agency [EPA]
National Institutes of Environmental Health Sciences [NIEHS]
National Toxicology Program [NTP]
Cell-based models are critical for drug discovery. Determining the natural cytotoxic effects resulting from test compounds is an essential research activity. A CellTox Green Cytotoxicity Assay to monitor cytotoxicity in real time of continues cell culture during 40 hours of the compound treatment was used to screen Tox21 10K library compounds in HepG2 cells. CellTox Green Cytotoxicity Assay is a nonlytic, homogeneous, biofluorescent method to measure cytotoxicity in cell culture after experimental manipulation. The assay system uses a proprietary asymmetric cyanine dye that is excluded from viable cells but preferentially stains the dead cell's DNA. […] Viable cells produce no appreciable increases in fluorescence. Therefore, the fluorescence signal produced by the binding interaction with dead cell DNA is proportional to cytotoxicity.
The mixture of HepG2 cell suspension and reagents were dispensed at 600cells/6 ul/well in 1536-well tissue culture treated black solid bottom plates using a Multidrop dispenser. After the assay plates were incubated at a 37 C/5% CO2 incubator for 5 hours, 23 nL of compounds dissolved in DMSO, positive and negative controls was transferred to the assay plate by a pintool work station. The plates were incubated at 37 C for 40 hours. The fluorescence intensity were measured at 0h, 8h, 16h, 24h, 32h and 40h time points using ViewLux plate reader during compound treatment.
Potency means the concentration at half of the fitted maximal effect.

Structure (SMILES) | Potency | cytotoxicity increase
CCN(CC)CCOc1ccccc1C(=O)CCc1ccccc1 | inactive | 
O=C(c1ccccc1)C1CCC1 | 38.9 µM (active) | 
O=NN(CCCl)C(=O)NCCCl | 5.35 µM (active) | 
CC12CC3CC(C)(C1)CC(N)(C3)C2 | inactive | 
CSSc1ccoc1C | inactive | 
O=C(O)CN1C(=O)c2cccc3cccc(c23)C1=O | inactive | 
O=C1OC[C@H](Cc2cccc(O)c2)[C@H]1Cc1cccc(O)c1 | inactive | 
CC1=CC[C@@]23C[C@@H]1C(C)(C)[C@@H]2CC[C@H]3C | inactive | 
O=C(O)CCC(=O)OC[C@@H](NC(=O)C(Cl)Cl)[C@H](O)c1ccc([N+](=O)[O-])cc1 | 21.3 µM (active) | 
Cc1c(C2(c3cc(Br)c(O)c(Br)c3C)OS(=O)(=O)c3ccccc32)cc(Br)c(O)c1Br | inactive | 
Cc1ccc(S(=O)(=O)NC(=O)NC2CCCCC2)cc1 | inactive | 
O=C(O)CNC(=O)c1ccccc1I | inactive | 
CCC(=O)OCc1ccc(OC)cc1 | inactive | 
CCOCCC(=O)OCC | inactive | 
Cc1cccc2sc(N)nc12 | inactive | 
CC1C(C)(C)C2=C(C(=O)CCC2)C1(C)C (stereo not given) | inactive | 
O=[N+]([O-])c1ccc2ncccc2c1 | inactive | 
Cc1ccc(NC(=O)N(C)C)cc1NC(=O)N(C)C | inactive | 
CSCC[C@H](NC(=O)[C@H](Cc1c[nH]c2ccccc12)NC(=O)CCNC(=O)OC(C)(C)C)C(=O)N[C@@H](CC(=O)O)C(=O)N[C@@H](Cc1ccccc1)C(N)=O | inactive | 
c1ccc2sc(SSc3nc4ccccc4s3)nc2c1 |  | 0.594% [at 15.8 µM]

Structure (SMILES) | Potency | cytotoxicity increase
Cc1ccc(N(CCO)CCO)cc1 | inactive | 
CCCCCCCCCCCSCC(=O)O | inactive | 
CCc1ccc(C)cc1 | inactive | 
CNC1CCCN(c2c(F)cc3c(=O)c(C(=O)O)cn(C4CC4)c3c2OC)C1 (stereo not given) | inactive | 
CCN(CC)C(=O)/C(C#N)=C/c1cc(O)c(O)c([N+](=O)[O-])c1 | inactive | 
CCCCCCCCCCCCCCN(C)C |  | -1.47% [at 15.8 µM]
CC/C=C\C/C=C\C/C=C\CCCCCCCC(=O)OCC | inactive | 
O=P(O)(O)Oc1ccccc1 | inactive | 
CC(C)(C(=O)c1cccnc1)c1cccnc1 | inactive | 
CC(C)c1ccc(C#N)cc1 | inactive | 
CCSC(=O)N(CC)CC | inactive | 
CCN(CC)C(=O)N1CCN(C)CC1 | inactive | 
O=C(O)c1cccc(C[C@@H]2COc3ccc(OCc4nc5cc(F)ccc5s4)cc3[C@@H]2O)c1 | inactive | 
Nc1c(Cl)cc(Cl)cc1[N+](=O)[O-] | inactive | 
CCCCCCCCCCCCCCCCCC(=O)OCC(CC)CCCC (stereo not given) | inactive | 
CC(C)OC(=O)c1ccccc1C(=O)OC(C)C | inactive | 
CCNc1nc(N)nc(Cl)n1 | inactive | 
CCCCC[C@H](O)/C=C/[C@H]1[C@H](O)CC(=O)[C@@H]1C/C=C\CCCC(=O)O | inactive | 
CC(C)N=C=NC(C)C | inactive | 
O=c1[nH]c2cc(C(F)(F)F)c(N3CCOCC3)cc2n(CP(=O)(O)O)c1=O | inactive | 
